Source: PubChem (several laboratories)
This is a sample that favours compounds with a hit; in the whole collection about 1.3% have one here.
COUP-TFII inh: blocks human COUP-TFII nuclear receptor; 370,000 compounds, 0.7% hits; inhibition, % at 8.6 µM; HEK293T NGFI-A luciferase reporter, luminescence;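 active means inhibition above a per-plate cutoff, mean inhibition of test wells between control levels plus 3 SD, cut at about 38% in these data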;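 further: cells cotransfected with COUP-TFII expression vector driving the NGFI-A reporter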
NCOA3 inh: inhibits human SRC3 coactivator. Q9Y6Q9. HEK293 GAL4-SRC3 luciferase reporter, luminescence. inhibition, % at 3.6 µM. 360,000 compounds, 0.17% hits. AID 588352;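 active means inhibition above a per-campaign cutoff, the mean of all compounds plus 3 SD, cut at about 60% in these data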;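 further: higher means less SRC3-driven luciferase light from the GAL4 reporter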
NCOA1 inh: inhibits human SRC1 coactivator; inhibition, % at 3.6 µM; 360,000 compounds, 0.12% hits; HEK293 GAL4-SRC1 luciferase reporter, luminescence; AID 588354; Q15788;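 active means inhibition above the campaign mean plus 3 SD, with each screening campaign given its own cutoff, cut at about 60% in these data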
LRH-1 inv ag: suppresses constitutive activity of human LRH-1. HEK293T StAR-luciferase reporter, LRH-1 transfected, 24 h. inhibition, % at 3.6 µM. 360,000 compounds, 0.13% hits. AID 602396;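 active means inhibition above the mean inhibition of all tested compounds plus 3 SD, cut at about 73% in these data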
NCOA2 inhibitor: human SRC2 (NCOA2) inhibition; AID 651957; 370,000 compounds, 0.17% hits; HEK293 GAL4-SRC2 luciferase reporter, luminescence; inhibition, % at 9 µM; Q15596;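 active means inhibition above the mean inhibition of all tested compounds plus 3 SD, set per campaign, cut at about 52% in these data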
Gli-Sufu antag: antagonists of Gli-Sufu signaling; Sufu-KO-LIGHT fibroblasts, Gli luciferase reporter luminescence; inhibition, % at 5 µM; 340,000 compounds, 0.74% hits;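 active means inhibition above about 55%, limit read from the data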
Gli-Sufu confirm: Gli-SUFU antagonism confirmation, single concentration; shares compounds with Gli-Sufu antag; AID 602428; Sufu-KO-LIGHT cells, Gli luciferase reporter, luminescence; 2,500 compounds, 40% hits; inhibition, % at 5 µM;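 active means mean inhibition at 5 µM reaching about 45%, limit read from the data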
Gli cytotox: cytotoxic in Gli-SUFU antagonist counter-screen. shares compounds with Gli-Sufu antag. Sufu-KO-LIGHT cells cytotoxicity, ATP luminescence. cytotoxicity, % at 5 µM. 2,500 compounds, 32% hits. AID 651994;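 active means mean cytotoxicity at 5 µM above about 25%, limit read from the data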;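 further: cells exposed to compound overnight for roughly 16 to 18 hours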
Wnt3a counter: Wnt3a reporter inhibition counter-screen | shares compounds with Gli-Sufu antag | Wnt-LIGHT cells, Wnt3a-driven luciferase reporter, luminescence | inhibition, % at 6.25 µM | 2,500 compounds, 20% hits | AID 651995;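 active means mean inhibition above about 25%, limit read from the data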
Large screens that a line does not name were inactive (follow-up assays come after a bar, where shown).

CN(C)c1ncnc2c1ccn2C1OC(CO)C(O)C1O (stereo unspecified)	Gli-Sufu antag 62 | Gli-Sufu confirm 68 | Gli cytotox 48 | Wnt3a counter 40
CCC(C)[C@H](NC(=O)N1CC(=O)Nc2ccccc21)C(=O)Nc1nccs1 (stereo partly specified)	Gli-Sufu antag 60 | Gli-Sufu confirm inactive | Gli cytotox 26 | Wnt3a counter inactive
Cc1ccc(CNC(=O)OC(C)(C)C)c(/C=C/S(=O)(=O)NCCc2ccccc2)c1	none (no result: NCOA3 inh, NCOA1 inh, LRH-1 inv ag, Gli-Sufu antag)
CCN(CC)C(=O)CC[C@H]1CC[C@]2(CCCN(Cc3ccc(OC)cc3)C2)O1	none (no result: NCOA3 inh, NCOA1 inh, LRH-1 inv ag, Gli-Sufu antag)
N#CCC[C@@H]1CC[C@]2(CCCN(S(=O)(=O)c3ccccc3)C2)O1	none (no result: NCOA3 inh, NCOA1 inh, LRH-1 inv ag, Gli-Sufu antag)
O=S1(=O)c2ccccc2-c2c(nnn2CC2CCCCC2)CN1C1CC1	none (no result: NCOA3 inh, NCOA1 inh, LRH-1 inv ag, Gli-Sufu antag)
COc1cc(C(=O)NC2CCN(C)CC2)ccc1Nc1ncc2c(n1)N(CCc1ccccc1)CCC(=O)N2C	Gli-Sufu antag 75 | Gli-Sufu confirm 67 | Gli cytotox inactive | Wnt3a counter inactive
COc1ccccc1N1C(C)=CC(=C(C#N)c2nc3ccccc3s2)C=C1C	none | Gli-Sufu confirm 53.5 | Gli cytotox inactive | Wnt3a counter 38.1
Fc1ccc(Nc2ncnc3sccc23)cc1	none
CC(C)(C)NC(=O)c1cccc(NC(=O)c2ccc(NC(=O)c3ccco3)cc2)c1	Gli-Sufu antag 75 | Gli-Sufu confirm inactive | Gli cytotox inactive | Wnt3a counter inactive
CC(C)(C)NC(=O)c1cccc(NC(=O)c2ccco2)c1	none
COCC(=O)N[C@@H]1C[C@@H]2O[C@H](CO)CC[C@@H]2O[C@@H]1CCc1ccc(-c2ccccc2)cc1	none (no result: NCOA3 inh, NCOA1 inh, LRH-1 inv ag, Gli-Sufu antag)
C=CCn1c(SCc2c(C)noc2C)nc2ccccc2c1=O	none | Gli-Sufu confirm 54 | Gli cytotox 58 | Wnt3a counter inactive
CCC(C(=O)NCCN1CCN(C)CC1)n1c(C)c2cnn(-c3ccccc3)c(=O)c2c1C (stereo unspecified)	Gli-Sufu antag 94 | Gli-Sufu confirm inactive | Gli cytotox inactive | Wnt3a counter inactive
COc1ccc(N2CCN(C(=O)c3ccc(CNS(=O)(=O)c4ccc(C)cc4)cc3)CC2)cc1	none
Cc1ccc(S(=O)(=O)N2CCC(C(=O)N[C@@H](C)C(=O)Nc3ccc4c(c3)OCO4)CC2)cc1	none | Gli-Sufu confirm inactive | Gli cytotox inactive | Wnt3a counter inactive
Cc1cccc(-c2cccc3c4c([nH]c23)[C@@H]2C[C@H](N(C)C(=O)NC3CCCCC3)[C@H]([C@H](C)O)CN2CC4)c1	none (no result: NCOA3 inh, NCOA1 inh, LRH-1 inv ag, Gli-Sufu antag)
O=C(CCCN1C(=O)/C(=C\c2ccccc2)SC1=S)Nc1ccc(O)cc1	none
CCOc1ccc(NS(=O)(=O)c2ccc(C(=O)N3CCCC(C)C3)cc2)cc1 (stereo unspecified)	Gli-Sufu antag 56.5 | Gli-Sufu confirm inactive | Gli cytotox inactive | Wnt3a counter inactive
CCOc1ccc(-n2c(SCc3ccc(C#N)cc3)nnc2-c2cccnc2)cc1	Gli-Sufu antag 95 | Gli-Sufu confirm inactive | Gli cytotox inactive | Wnt3a counter inactive
Cc1ccc2c(c1)N(CCCC(=O)NCc1c(F)cccc1F)C(=O)CO2	none (no result: NCOA3 inh, NCOA1 inh, LRH-1 inv ag, Gli-Sufu antag)
O=C(Nc1cccnc1)c1cccc(S(=O)(=O)N2CCc3ccccc32)c1	none
C=C1C(=O)[C@]23C[C@H]1CC[C@H]2[C@]1(C)[C@@H](OC(C)=O)CC[C@@](C)(C(=O)OC)[C@H]1C[C@@H]3OC(C)=O	none (no result: Gli-Sufu antag)
CC1CCN(c2ccc(C(=O)O)cc2NS(=O)(=O)c2ccc(C(C)(C)C)cc2)CC1	none (no result: NCOA3 inh, NCOA1 inh, LRH-1 inv ag, Gli-Sufu antag)
O=S(=O)(c1ccc2ccccc2c1)N1CCN(C(=S)Nc2ccc(F)c(Cl)c2)CC1	Gli-Sufu antag 98.8 | Gli-Sufu confirm inactive | Gli cytotox inactive | Wnt3a counter inactive
COc1ccc(S(=O)(=O)NC2CC(C)(C)NC(C)(C)C2)cc1C(C)C	none | Gli-Sufu confirm inactive | Gli cytotox inactive | Wnt3a counter inactive
CON(c1nc(Cl)nc(N(C)C)n1)S(=O)(=O)c1ccccc1Cl	Gli-Sufu antag 88 | Gli-Sufu confirm inactive | Gli cytotox inactive | Wnt3a counter inactive
